# From PubChem BioAssay
# FGF22 binding: binders of recombinant human FGF22 by thermal shift; Q9HCT0; SYPRO orange fluorescence; percent of sucrose octasulfate shift, DMSO zero; activity (Tm shift, normalised), % at 9.99 µM; 340,000 compounds, 1.5% hits; AID 651658;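 active means mean Tm shift, scaled 0 neutral to 100 positive control, at about 1.3% or above, every replicate too, limit read from the data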
# Target sequence (Q9HCT0 whole entry, looked up): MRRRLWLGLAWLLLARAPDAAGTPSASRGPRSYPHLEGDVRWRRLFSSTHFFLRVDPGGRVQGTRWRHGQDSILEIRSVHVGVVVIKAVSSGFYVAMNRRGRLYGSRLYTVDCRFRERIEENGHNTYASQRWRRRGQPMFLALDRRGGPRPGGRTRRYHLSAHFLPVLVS
# Ecoli rRNA inh: selective bacterial rRNA inhibition in E. coli; E. coli WT GFP vs humanized-ribosome RFP mutants, fluorescence, 24 h; hits give low values; DMSO median 0, no signal -100; GFP signal change (wild-type ribosome), % (test concentration not listed); 350,000 compounds, 1.6% hits; AID 720706;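 active means significant combined selectivity score with lowered wild-type GFP, culture density cut under 30%, mutant RFP and density less affected; inactive means any of these conditions unmet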
# ADAM10 inh: inhibits human ADAM10; O14672; recombinant ADAM10, EDANS/DABCYL FRET peptide cleavage, 3 h; inhibition, % at 7 µM; 370,000 compounds, 0.62% hits; AID 720582;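 active means inhibition above a per-campaign cutoff equal to the mean of compounds falling between control-based bounds plus 3 SD, cut at about 20% in these data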;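 further: 0% = DMSO wells while the 100% control is not disclosed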
# KLK7 zymogen act: activates the human kallikrein-7 zymogen. P49862. purified proKLK7, EDANS-DABCYL substrate fluorescence; 100% is mature enzyme control, 0% vehicle. activation, % at 7 µM. 370,000 compounds, 0.9% hits. AID 652039;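 active means activation above the mean of all tested compounds plus 3 SD, computed per campaign excluding outliers beyond control limits, cut at about 13% in these data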
# Target sequence (P49862 whole entry, looked up): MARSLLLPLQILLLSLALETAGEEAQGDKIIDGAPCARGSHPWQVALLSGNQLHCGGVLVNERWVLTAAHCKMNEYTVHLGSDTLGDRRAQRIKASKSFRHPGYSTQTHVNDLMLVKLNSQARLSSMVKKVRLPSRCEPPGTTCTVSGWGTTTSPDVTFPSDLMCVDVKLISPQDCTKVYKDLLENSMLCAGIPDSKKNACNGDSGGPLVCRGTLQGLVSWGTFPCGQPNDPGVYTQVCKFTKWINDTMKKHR
# ADAM17 inh: inhibits human ADAM17; P78536; recombinant ADAM17, EDANS/DABCYL FRET peptide cleavage; 370,000 compounds, 0.83% hits; inhibition, % at 6.95 µM;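 active means inhibition above the mean of compounds lying between control limits plus 3 SD, set per campaign, cut at about 8.5% in these data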;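 further: 0% = DMSO-only wells as the low control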
# KLK7 act conf: confirmation of human kallikrein-7 zymogen activators. shares compounds with KLK7 zymogen act. purified proKLK7, EDANS-DABCYL substrate fluorescence; scaled: vehicle 0, mature enzyme 100. activation, % at 7 µM. 3,200 compounds, 68% hits;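 active means activation, as change over the incubation, above the mean of all tested compounds plus 3 SD, cut at about 13% in these data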
# EDANS-DABCYL int: fluorescence interference counter-screen for KLK7 activators | activation, % at 7 µM | EDANS-DABCYL substrate fluorescence interference, no enzyme, 4 h; solvent 0%, active enzyme control 100% | shares compounds with KLK7 zymogen act | 3,200 compounds, 80% hits;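 active means activation above the all-compound mean plus 3 SD, ignoring values outside control-based bounds, cut at about 4.8% in these data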;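 further: value is the 4 h activation minus the activation read at time zero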
# K7 EDANS ctr: EDANS fluorescence interference in dose response, no enzyme; AID 720493; 250 compounds, 20% hits; EDANS-DABCYL peptide fluorescence interference; shares compounds with KLK7 zymogen act; EC50, µM;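 active means compounds that raise the fluorescence signal in this interference counterscreen, with EC50 at or below 10 µM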;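 further: intact quenched peptide substrate alone read at 355 nm excitation and 520 nm emission; signal is fluorescence gain from T0 to T4 after four hours at room temperature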
# * hit, by the source's call; i = inactive; / = no result shown. Sampled rows, rich in hits. Any-hit rate of the full collection: about 3.8%.
SMILES,FGF22 binding,Ecoli rRNA inh,ADAM10 inh,KLK7 zymogen act,ADAM17 inh,KLK7 act conf,EDANS-DABCYL int,others
CC1CCCC(C)N1CCCNC(=O)c1cc2c(s1)-c1ccccc1OC2 (stereo unspecified),0,0,i,69*,i,62*,63*,
CNC[C@H]1Oc2ncc(C#CC3(O)CCCC3)cc2C(=O)N([C@H](C)CO)C[C@H]1C,0,8,/,/,/,/,/,
CCCc1cc(NCCCN(C)C)n2c(nc3ccccc32)c1C#N,0,4,i,83*,i,12,20*,
O=C(Nc1cccc(-c2nc3ccccc3[nH]2)c1)c1cccc(NC(=O)c2ccco2)c1,/,/,-235,34*,-102,1,2,
CN(C)C(=O)[C@@H]1[C@@H](CO)[C@@H]2Cn3c(ccc(-c4ccccc4)c3=O)[C@@H]2N1Cc1ccccc1,0,-3,/,/,/,/,/,
C[C@@H]1CN([C@H](C)CO)C(=O)c2cc(NC(=O)CCCN(C)C)ccc2O[C@@H](C)CCCCO[C@H]1CN(C)S(=O)(=O)c1ccccc1,0,4,/,/,/,/,/,
Cc1cc(=O)oc2c3c(cc(OCC(=O)NCc4ccccc4)c12)OC(C)(C)CC3,1,-26,i,-14,-340,/,/,
CNC[C@@H]1OCCCC[C@H](C)Oc2ccc(NC(=O)Cc3ccccc3)cc2C(=O)N([C@@H](C)CO)C[C@@H]1C,0,2,/,/,/,/,/,
COc1ccc(S(=O)(=O)Nc2ccc3c(c2)C(=O)N([C@@H](C)CO)C[C@H](C)[C@H](CN(C)C(=O)C2CCCCC2)OCCCC[C@@H](C)O3)cc1,0,2,/,/,/,/,/,
CCN1C(=O)c2cccc3c(S(=O)(=O)NCc4cccnc4)ccc1c23,/,/,i,53*,-213,71*,78*,
Cc1cc(=O)oc2cc(NS(=O)(=O)c3ccccc3)ccc12,0,-4,i,67*,i,76*,76*,
C[C@@H]1CN([C@H](C)CO)C(=O)c2cc(C#Cc3cccnc3)cnc2O[C@H]1CN(C)C(=O)CC1CC1,0,0,/,/,/,/,/,
CC(=O)N1CC=C2C(C#N)=C(N)C(C#N)(C#N)[C@H](c3ccoc3)[C@H]2C1,/,/,-139,16*,-48,16*,17*,
Cc1ccc(OCCOC(=O)CN2C(=O)NC3(CCCC3)C2=O)cc1,0,-5,-4,0,-7,/,/,
Cc1cccn2c(=O)c3cc(C(=O)O)n(C)c3nc12,/,/,i,21*,-193,49*,48*,
Cc1c(Cl)c(=O)oc2cc(OC(C)C)ccc12,0,-12,i,15*,i,1,3,
COc1ccc2c(C)cc(=O)oc2c1OCC(O)CN1CCOCC1 (stereo unspecified),0,-2,-186,15*,-53,7,10*,
CO[C@H]1O[C@H](CO)[C@@H](OC(=O)Nc2ccccc2-c2ccccc2)[C@H](OC(=O)Nc2ccccc2-c2ccccc2)[C@@H]1OC(=O)Nc1ccccc1-c1ccccc1,0,/,/,/,/,/,/,
COc1ccc2c3c([nH]c2c1)[C@H](CO)N(Cc1ccc(Cl)cc1)CC31CN(Cc2ccccc2)C1,/,-9,/,/,/,/,/,
CCOC(=O)C1=C(C)NC(=S)NC1c1ccc(C)s1 (stereo unspecified),0,0,5,0,0,/,/,
COc1ccc(OC)c(/C=C/C(=O)OCC(=O)N2CCCCC2)c1,0,-4,-157,22*,-44,14*,14*,
Cc1ccc(-c2cc(C(=O)OCC(=O)N(C)C3CCS(=O)(=O)C3)c3ccccc3n2)o1 (stereo unspecified),43*,8,-214,135*,-54,14*,11*,K7 EDANS ctr=7*
COc1ccc(-c2cc(C(=O)NCCCN3CCCC3=O)c3ccccc3n2)cc1,0,-2,i,35*,-357,29*,31*,
